Shown are actives, neighbours in structure and some others; about 1.6% of the full set was active somewhere.
KCNQ2 enhance = KCNQ2 (rat) channel potentiation; O88943; CHO-K1 KCNQ2, FluxOR thallium flux fluorescence; hits give high values; B-score at 10 µM; hit rate 0.54% among 310,000;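 active means fluorescence ratio B-score at least 3 SD of library B-scores, with initial fluorescence B-score within 3 of them, cut at about 5.3 in these data; same plate scores as AID 2156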;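 further: B-score of peak minus minimum over baseline fluorescence ratio after K+ and Tl+ stimulus; positive B-score means potentiation of KCNQ2 with more thallium influx and brighter signal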
Target sequence (O88943 whole entry, looked up): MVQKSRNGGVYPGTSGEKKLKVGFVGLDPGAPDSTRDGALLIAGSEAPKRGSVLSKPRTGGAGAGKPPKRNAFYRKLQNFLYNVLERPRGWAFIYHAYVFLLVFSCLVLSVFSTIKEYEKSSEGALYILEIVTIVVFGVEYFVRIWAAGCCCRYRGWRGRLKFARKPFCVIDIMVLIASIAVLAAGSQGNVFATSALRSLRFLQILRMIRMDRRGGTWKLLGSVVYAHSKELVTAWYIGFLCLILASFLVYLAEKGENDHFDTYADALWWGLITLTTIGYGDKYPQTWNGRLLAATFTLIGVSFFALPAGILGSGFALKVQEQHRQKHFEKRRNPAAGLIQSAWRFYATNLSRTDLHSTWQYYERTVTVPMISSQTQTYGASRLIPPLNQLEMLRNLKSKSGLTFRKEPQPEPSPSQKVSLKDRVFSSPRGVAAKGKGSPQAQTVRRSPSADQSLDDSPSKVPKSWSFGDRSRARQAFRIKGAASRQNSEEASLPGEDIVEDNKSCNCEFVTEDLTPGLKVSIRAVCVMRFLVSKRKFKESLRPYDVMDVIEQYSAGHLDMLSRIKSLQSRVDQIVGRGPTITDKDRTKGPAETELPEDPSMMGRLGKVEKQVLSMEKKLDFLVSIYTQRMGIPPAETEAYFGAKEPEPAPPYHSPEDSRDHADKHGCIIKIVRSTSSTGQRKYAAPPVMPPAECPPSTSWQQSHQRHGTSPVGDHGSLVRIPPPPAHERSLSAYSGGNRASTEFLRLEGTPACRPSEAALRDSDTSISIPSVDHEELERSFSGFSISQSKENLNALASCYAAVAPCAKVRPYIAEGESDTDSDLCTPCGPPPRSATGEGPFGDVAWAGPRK
KCNQ2 inh = inhibitors of rat KCNQ2 potassium channel; O88943; CHO-K1 KCNQ2, FluxOR thallium flux, 20 min; hits give low values; B-score at 10 µM; hit rate 1.1% among 310,000; AID 2156;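 active means fluorescence ratio B-score at most minus 3 library SDs, with starting brightness B-score within 2 library SDs, cut at about -5.5 in these data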
Numbers without * were called inactive.

What do the screens show for `COc1ccccc1N(C(=O)c1snc(C(N)=O)c1N)C(C(=O)NC1CCCC1)c1ccc2ncccc2c1` (stereo unspecified)?
KCNQ2 enhance: 0.29; KCNQ2 inh: inactive

What do the screens show for `CC(C)[C@@H](C(=O)N1CCNCC1)n1cc(CCO)nn1`?
KCNQ2 enhance: 0.69; KCNQ2 inh: inactive

Results for COc1cc(C(=O)Nc2ccc(N3CCCS3(=O)=O)cc2)c([N+](=O)[O-])cc1OC ?
KCNQ2 inh: inactive

How did O=C(O)C(Nc1nc(C(F)(F)F)nc2ccccc12)c1ccccc1 (stereo unspecified) do in these assays?
KCNQ2 inh: inactive

Results for O=C(COC(=O)CCC(=O)c1cccs1)NCc1ccc(Cl)cc1 ?
KCNQ2 enhance: 0.13; KCNQ2 inh: inactive

How did CCCOc1cccc(C(=O)NC(=S)Nc2cccc(C(F)(F)F)c2)c1 do in these assays?
KCNQ2 inh: inactive

What do the screens show for `Cc1ccc(C(=O)OCC(=O)N(C)C2CCS(=O)(=O)C2)cc1S(=O)(=O)N1CCCCC1` (stereo unspecified)?
KCNQ2 enhance: 0.4; KCNQ2 inh: inactive

What do the screens show for `COc1ccc(C(=O)O/N=C2\C(=O)N(C)c3ccccc32)cc1`?
KCNQ2 inh: inactive

How did Cc1ccc(N2C(=O)N(CC(=O)Nc3ccccc3C)C(=O)C2C)cc1 (stereo unspecified) do in these assays?
KCNQ2 inh: inactive

How did CCN(CC)S(=O)(=O)c1ccc(OC)c(NC(=O)CSc2cc(C)ccc2C)c1 do in these assays?
KCNQ2 inh: inactive

How did COc1cccc(C(=O)NC23CC4CC(CC(C4)C2)C3)c1 do in these assays?
KCNQ2 enhance: 0.94; KCNQ2 inh: inactive

Results for COCn1c(-c2ccc(OC)c(OC)c2)nc2ccccc21 ?
KCNQ2 inh: inactive

Results for CC(/C=C1\SC(=S)N(NS(=O)(=O)c2ccc(C)cc2)C1=O)=C\c1ccccc1 ?
KCNQ2 enhance: 21*; KCNQ2 inh: inactive

Results for CC(C)SCCCCOc1ccc2ccccc2c1 ?
KCNQ2 enhance: -6.9; KCNQ2 inh: -6.9*

How did CC(=O)NO do in these assays?
KCNQ2 enhance: 0.19; KCNQ2 inh: inactive

How did CCCCNc1c(C(=O)OCC)c(C)nc2c1cnn2CC do in these assays?
KCNQ2 inh: inactive

Results for CCCCOC(=O)c1ccc(NC(=S)NC(=O)c2c(Br)c(C)nn2C)cc1 ?
KCNQ2 enhance: 9.6*; KCNQ2 inh: inactive

Results for CCC(C)Sc1cccc(-c2nc3ccc(C)cn3c2NCc2ccccc2)c1 (stereo unspecified) ?
KCNQ2 inh: inactive

How did O=C(c1ccccc1)c1ccc(OCCn2cnc3ccccc3c2=O)cc1 do in these assays?
KCNQ2 enhance: 0.19; KCNQ2 inh: inactive

How did COc1ccc(-c2cnc(SCC(=O)Nc3nc(C(C)(C)C)cs3)n2Cc2ccco2)cc1 do in these assays?
KCNQ2 enhance: -8.3; KCNQ2 inh: -8.3*

What do the screens show for `O=C(COc1ccc(F)cc1)N1CCC(Cc2ccccc2)CC1`?
KCNQ2 inh: inactive

What do the screens show for `Cc1ccc(-c2csc3ncn(-n4c(C)ccc4C)c(=O)c23)o1`?
KCNQ2 enhance: -6.6; KCNQ2 inh: -6.6*

What do the screens show for `Cc1ccc(SCc2ccc(C(=O)Nc3cccc([N+](=O)[O-])c3C)cc2)cc1`?
KCNQ2 enhance: -5.6; KCNQ2 inh: -5.6*

What do the screens show for `CC(C)Cc1ccc(CN2CCCC(NC(=O)c3nn(C)c(=O)c4ccccc34)C2)cc1` (stereo unspecified)?
KCNQ2 enhance: -7.8; KCNQ2 inh: -7.8*

What do the screens show for `CC(C)CN(CC(C)C)C(=O)C12CCC(C)(C(=O)O1)C2(C)C` (stereo unspecified)?
KCNQ2 inh: inactive

What do the screens show for `O=C(Nc1cccc(S(=O)(=O)NC2=NCCC2)c1)c1cc(Cl)ccc1[N+](=O)[O-]`?
KCNQ2 inh: inactive

What do the screens show for `CN(CC(=O)Nc1n[nH]c(=S)s1)S(=O)(=O)c1cccc2cccnc12`?
KCNQ2 inh: inactive

How did OC(c1ccccc1)(C1CCCCC1)C(CN1CCOCC1)c1ccccc1 (stereo unspecified) do in these assays?
KCNQ2 enhance: -5.7; KCNQ2 inh: -5.7*

How did CCC(=O)OCc1c(C(F)(F)F)nn(C)c1Sc1ccc(Cl)cc1 do in these assays?
KCNQ2 inh: inactive

How did Cn1c(SCC(=O)Nc2nccs2)nnc1-c1ccco1 do in these assays?
KCNQ2 inh: inactive

Results for COc1c(C)cc(Br)cc1C(=O)NC(=S)NCc1ccco1 ?
KCNQ2 enhance: 2.7; KCNQ2 inh: inactive

How did CNC(=O)c1ccc(-c2sc3nc(N4CCOCC4)c4c(c3c2N)CC(C)(C)OC4)o1 do in these assays?
KCNQ2 enhance: 0.03; KCNQ2 inh: inactive

Results for Cc1cc(C)c(OCC(=O)Nc2ccccc2N2CCCCC2)c(C)c1 ?
KCNQ2 enhance: -5.6; KCNQ2 inh: -5.6*

What do the screens show for `Cc1ccccc1C(=O)O/N=C(\N)c1ccncc1`?
KCNQ2 enhance: 1.2; KCNQ2 inh: inactive

What do the screens show for `COc1ccc(CNCCC(c2ccc(OC(C)C)cc2)c2ccccc2OC)cc1OC` (stereo unspecified)?
KCNQ2 inh: inactive

Results for Cc1ccc2nc3c(c(N)c2c1)CCN3C ?
KCNQ2 enhance: 0.24; KCNQ2 inh: inactive

How did CCOC(=O)c1ccc(Nc2ncnc3ccc(C)cc23)cc1 do in these assays?
KCNQ2 enhance: 0.62; KCNQ2 inh: inactive

Results for CCOC(=O)N1CCC(N2C(=O)c3ccc(C(=O)Nc4ccc(OC)cc4)cc3C2=O)CC1 ?
KCNQ2 enhance: 0.07; KCNQ2 inh: inactive

How did Cc1cc(C)n(-c2nc3sc4c(c3c(=O)[nH]2)CCCC4)n1 do in these assays?
KCNQ2 enhance: 18*; KCNQ2 inh: inactive

How did Cc1cc(C)c(NC(=O)Nc2ccccc2)c(Cl)c1 do in these assays?
KCNQ2 enhance: 5.3*; KCNQ2 inh: inactive

What do the screens show for `CCOC(=O)C1(CCOc2ccccc2)CCN(Cc2cccc3nonc23)CC1`?
KCNQ2 enhance: -6.2; KCNQ2 inh: -6.2*

Results for CCOC(=O)C(C(=O)OCC)C(C[N+](=O)[O-])c1ccccc1 (stereo unspecified) ?
KCNQ2 enhance: 0.16; KCNQ2 inh: inactive

Results for Cc1oc(-c2ccccc2F)nc1CN1CCC(C(=O)NC2CCCc3ccccc32)CC1 (stereo unspecified) ?
KCNQ2 enhance: -7.3; KCNQ2 inh: -7.3*

Results for Cc1ccc(C(=O)NC(C)C2CC3CCC2C3)c(C)c1 (stereo unspecified) ?
KCNQ2 enhance: -7.7; KCNQ2 inh: -7.7*

What do the screens show for `O=C(Nc1ccc(O)cc1)c1ccc(C(=O)c2ccccc2)o1`?
KCNQ2 enhance: 0.39; KCNQ2 inh: inactive

How did O=[N+]([O-])c1cnc(Sc2ccncn2)s1 do in these assays?
KCNQ2 inh: inactive

What do the screens show for `COc1cc(C=O)ccc1OCC(=O)Nc1cccc(S(=O)(=O)N(C)c2ccccc2)c1`?
KCNQ2 enhance: -8.3; KCNQ2 inh: -8.3*

What do the screens show for `O=C(Nc1ccccc1)C1=C[C@H](c2csc3ccccc23)C[C@H](OCc2ccc(CO)cc2)O1`?
KCNQ2 enhance: -5.7; KCNQ2 inh: -5.7*

How did C=CCn1c(O)c(C2=c3ccccc3=NC2=O)sc1=Nc1ccc(O)cc1 do in these assays?
KCNQ2 enhance: 0.03; KCNQ2 inh: inactive

High-throughput results (PubChem BioAssay)
